Screens as filed in PubChem.
PI4K2A inh: PI4K2A (human) kinase inhibition; AID 1346378; purified PI4K2A, ADP-Glo luminescence, 1 h; hits give low values; 420,000 compounds, 0.13% hits; activity change, negative = inhibition, % at 76.9 µM; in the data active = activity change below about -50%; inconclusive = mostly about -30% to -49%;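 note: -100% = wells without enzyme as full effect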
Target sequence (Q9BTU6 whole entry, looked up): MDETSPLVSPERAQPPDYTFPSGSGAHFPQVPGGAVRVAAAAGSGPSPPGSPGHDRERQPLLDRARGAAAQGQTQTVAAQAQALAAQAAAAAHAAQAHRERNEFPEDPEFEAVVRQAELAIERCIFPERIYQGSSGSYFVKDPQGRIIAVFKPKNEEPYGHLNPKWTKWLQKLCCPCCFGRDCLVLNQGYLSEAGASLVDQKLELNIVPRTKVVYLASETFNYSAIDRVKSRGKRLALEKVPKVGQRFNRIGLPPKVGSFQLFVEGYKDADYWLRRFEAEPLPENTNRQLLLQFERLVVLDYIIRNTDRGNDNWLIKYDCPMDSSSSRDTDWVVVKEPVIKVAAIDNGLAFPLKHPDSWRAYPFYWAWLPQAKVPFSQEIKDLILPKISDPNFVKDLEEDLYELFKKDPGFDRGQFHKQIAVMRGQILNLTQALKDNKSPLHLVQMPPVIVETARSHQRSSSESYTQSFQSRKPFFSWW
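Compounds are screened against recombinant PI4K2A using PI as substrate and ATP, the latter dispensed at 300 microM. Reactions run one hour at ambient temperature before ADP-Glo detection; full inhibition defined by wells lacking enzyme.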
KB-3-1 cytotox: KB-3-1 parental cell cytotoxicity. KB-3-1 viability, CellTiter-Glo ATP luminescence, 72 h. Potency, µM (highest dose often 46.1 µM), hits mostly cytotoxic. 400,000 compounds, 1.4% hits. AID 1347075; note: potency is the fitted concentration of half-maximal effect; nearly all actives have a fitted effect of over 60% in size
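Viability of parental KB-3-1 cells, measured by CellTiter-Glo luminescence, followed a 72 h incubation at 37 °C with pinned compounds in phenol-red-free DMEM containing 10% FBS.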
Nrf2 inh: Nrf2 pathway inhibition; A549 ARE-Fluc reporter, luciferase luminescence, 18-24 h; Potency, µM (series often up to 46 µM), for the others: at the highest dose activity change, negative = inhibition, usual class: inhibitors; 360,000 compounds, 2.1% hits; note: potency is the fitted concentration of half-maximal effect; nearly all actives have a fitted effect of over 60% in size
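Concentration-response testing used A549 ARE_Fluc cells at 5000 cells/well. Following an 18-24 h compound incubation, viability was read by fluorescence (Ex 405/Em 525) and luciferase output by luminescence.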
KB-V1 cytotox: KB-V1 MDR subline cytotoxicity; AID 1347076; Potency, µM (doses to about 46.1 µM), most hits filed as cytotoxic; KB-V1 MDR cells viability, CellTiter-Glo, 72 h; 400,000 compounds, 3.4% hits; note: potency is the fitted concentration of half-maximal effect; nearly all actives have a fitted effect of over 60% in size
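Drug-selected KB-V1 cells, grown in DMEM lacking phenol red with 10% FBS, receive compound titrations; after three days at 37 degrees C, surviving cell ATP is quantified by CellTiter-Glo luminescence and responses normalized and curve-fitted.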
A549 viability: counter-screen for Nrf2 inhibitors: cytotoxicity in A549 cells. AID 504648. 390,000 compounds, 0.16% hits. A549 ARE-Fluc cells, CellTiter-Fluor viability, 18-24 h. Potency, µM (doses to about 46 µM), without a hit: top-dose activity change, negative = cytotoxicity, most hits filed as inhibitors; note: potency is the fitted concentration of half-maximal effect
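A549 ARE-Fluc cells in 5% FBS OPTI-MEM, 5000 cells/well, rested 2 h then exposed to compounds in concentration-response for 18-24 h at 37 °C. Viability by CellTiter-Fluor fluorescence (Ex 405/Em 525) after 30 min; luciferase luminescence (BugLite, 15 min, RT) read afterwards.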
Giardia kill: kills Giardia lamblia. Giardia lamblia trophozoite viability. activity change, % at 7.66 µM, hits read low. 340,000 compounds, 0.15% hits; in the data active = activity change below about -80%; inconclusive = between about -30% and that limit;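 note: parasites exposed to compound for two days anaerobically before the ATP read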
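Media and compound were dispensed first, then trophozoites at 100 cells/well; plates sat 48 hrs at 37 deg C without oxygen before ATP luminescence reagent was added and read after 15-30 min at room temperature.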
An asterisk follows results filed as active; i = inactive; ? = inconclusive; / = no result given; ! = not confirmed by another sample; [ ] = remark or other dose. This is a sample that favours compounds with a hit; in the whole collection about 5.7% have one here. Unless noted, calls come from the whole dose curve; as a rule, active = well fitted curve in the direction sought with a large enough effect; inconclusive = small, poorly fitted or top-dose-only effect, or another doubt; inactive = no such curve, though single readings can be large; an effect the other way counts as inactive or inconclusive. Unless noted, % is set by controls: 0 for no effect and ±100 for the full control effect.

SMILES	PI4K2A inh	KB-3-1 cytotox	Nrf2 inh	KB-V1 cytotox	A549 viability	Giardia kill
CCOC(=O)CC[C@H](NC(=O)[C@@H]1CC=C[C@@H]2CCN(Cc3ccc(Cl)cc3)C(=O)[C@@H]21)C(=O)OCC	2.1	/	/	/	/	/
O=c1c2ccccc2sc2nc(CCl)nn12	2.5	6.51µM*	19.5%	?	?	10.4
O=C(NCc1ccccn1)c1cc(-c2ccc(Cl)cc2)nc2ccccc12	2.5	i	?	11.6µM*	?	1.3
COc1cc(NC(=S)NCCC(c2ccccc2)c2ccccc2)cc(OC)c1	17.6	i	23.1µM*	i	?	-11.3
CCN(CC)c1ccc(/C=N/Nc2nc(C)cc(=O)[nH]2)c(O)c1	1.9	1.16µM*	-33.7%	?	?	-20.4
CCC1(C)Cc2ccccc2-c2nc(-c3ccccc3)oc(=O)c21 (centres undefined)	-5.3	?	-7.4%	16.4µM*	-4.1%	-6.6
CCOc1ccccc1NC(=O)C(OC(=O)c1ccccc1O)c1ccccc1 (centres undefined)	-3.0	i	8.9%	11.6µM*	-3.6%	12.8
S=c1[nH]c(=S)c2[nH]cnc2[nH]1	/	?	6.3%	i	-11.6%	9.0
CCc1ccc(/C=C/C(=O)c2cc(Br)ccc(=O)c2O)cc1	-8.4	?	7.31µM*	10.3µM*	?	-19.6
O=C(c1cc(-n2cnnc2)ccc1Cl)N1CCN(c2nc(-c3ccccc3)cs2)CC1	-2.3	20.6µM*	/	i	?	33.4
O=C1c2ccccc2C(=O)N1c1ccc(S(=O)(=O)N2CCOCC2)cc1	/	?	0.0%	i	1.6%	4.9
COc1ccc(-c2nc(-c3ccc(NC(=O)c4ccncc4)cc3)no2)cc1OC	-2.6	?	13µM*	10.3µM*	0.1%	-19.5
CCCNC(=O)N1CC[C@H]2[C@@H]1c1cc(-c3ccc(F)cc3)ccc1N(C)[C@H]2CO	-6.7	/	/	/	/	/
Cc1ccc(Cl)cc1NC(=O)c1cc2ccccc2cc1O	-0.5	9.2µM*	?	?	?	0.5
COc1ccc(-c2onc(C)c2C)cc1S(=O)(=O)N1CCc2ccccc21	3.2	/	18.4µM*	/	-0.7%	/
CC(C)(C)c1ccc(C(=O)Nc2cccc([N+](=O)[O-])c2)cc1	-3.2	?	?	11.6µM*	-11.1%	-19.2
O=C(NCCn1cc(SCc2ccc(F)cc2)c2ccccc21)c1c(F)cccc1F	-1.7	?	?	18.4µM*!	-14.1%	-22.3
Cc1ccc(NS(=O)(=O)c2ccc(NC(=O)c3ccc(Br)o3)cc2)c(C)c1	-12.8	20.6µM*	?	18.4µM*	-2.5%	9.6
COc1ccc(-n2c(/C=C/c3cccc4ccccc34)nc3ccccc3c2=O)cc1Cl	2.6	?	/	?	0.1%	/
COc1cccc(Cn2cnc(-c3ccccc3OC)c2-c2cc(C)cc(C)c2)c1	-3.8	?	/	?	/	/
CC(C)Oc1ccc(CNS(=O)(=O)c2csc(C(N)=O)c2)cc1	-0.3	?	14.6µM*	?	2.7%	12.9
CC1CCCN(C(=O)c2ccc3c(c2NCCO)C(=O)c2ccccc2C3=O)C1 (centres undefined)	-19.4	i	-15.4%	4.61µM*	?	-0.1
Cc1cccc(-c2cc(C(=O)NCc3ccccn3)c3ccccc3n2)c1	-7.9	i	21.4%	5.8µM*	-2.1%	-17.0
CC(=O)c1ccc(NS(=O)(=O)c2ccc(-c3cnc(C4CC4)o3)cc2)cc1	9.2	i	?	?	-4.1%	1.2
CC1(c2nnnn2-c2ccc(F)cc2)CCCC(=O)N1CCc1c[nH]c2ccccc12 (centres undefined)	-2.7	/	/	/	/	/
SMILES	PI4K2A inh	KB-3-1 cytotox	Nrf2 inh	KB-V1 cytotox	A549 viability	Giardia kill
Cc1onc(-c2ccc(Cl)cc2)c1-c1ccn(S(=O)(=O)c2ccccc2Cl)n1	-7.2	/	/	/	/	/
CCc1ccc(OCCn2c(CCNC(=O)C3CCCCC3)nc3ccccc32)cc1	/	i	?	i	-0.4%	8.2
Oc1cccc(-c2nnc(-c3cccc(O)c3)nn2)c1	-66.0*	?	-10.9%	?	-0.7%	-80.5*
c1ccc(-c2noc(CSc3nnnn3C3CCCCC3)n2)cc1	-2.3	i	18.9%	18.4µM*	4.1%	13.5
Cc1cc(C)c2nc(SCC(=O)N3CC(=O)Nc4ccccc43)c(C#N)cc2c1	-5.8	0.651µM*	5.7%	0.731µM*	-0.9%	-20.5
Cc1nc(SCC(=O)c2cc3ccccc3oc2=O)c(C#N)c(-c2ccccc2)c1C(=O)Nc1ccccc1	0.8	i	23.1µM*	?	-12.5%	?
Cc1cc(/C=N/NC(=O)c2cccs2)c(C)n1-c1ccccc1	1.0	16.4µM*	?	?	1.2%	2.5
CN(C)c1ccc(/C=C/C(=O)Nc2cccc([S+](=O)([O-])Nc3ccccc3F)c2)cc1	/	i	/	i	/	/
CCN(CC)C(=O)CN1C(=O)C2CCCCN2C(=O)c2ccccc21 (centres undefined)	3.2	/	/	/	/	/
O=C(/C=C/c1ccccc1[N+](=O)[O-])N1CCCCC1	1.2	i	15.6%	i	3.4%	-5.7
CN(C)c1ccc(CCc2ccnc3ccccc23)cc1	/	i	/	i	/	/
COc1cc(OC)c(CN2CCN(c3ccc(F)cc3)CC2)cc1Br	-8.8	i	14.3%	16.4µM*	0.8%	-6.0
COc1cc(/C=C2\C=Cc3ccccc32)ccc1N(C)C	/	i	/	i	/	/
CS(=O)(=O)c1ccc(C(=O)OCC(=O)N2CCc3ccccc32)cc1[N+](=O)[O-]	/	?	-2.2%	i	-5.3%	0.9
COCCNc1nc(NCc2cc(-c3ccc(OC)cc3)no2)c2sccc2n1	-3.2	?	/	18.4µM*	/	/
Cc1c(C#N)c2ccccc2n1CCOc1ccccc1F	-2.7	i	23.1µM*	i	-2.1%	11.9
Cc1ccc(S(=O)(=O)N2CCOCC2)cc1C(=O)OCC(=O)N1CCCCC1	-0.8	i	15.3%	18.4µM*	9.3%	-11.9
O=S(=O)(c1ccc(N2CCN(Cc3ccccc3)CC2)nc1)N1CCCC1	8.9	?	-26.2%	?	-2.0%	3.1
COc1cccc(Cn2ncc3c4sc(SC)cc4n(C)c3c2=O)c1	/	i	?	i	10.5%	/
O=C(Nc1ccc2oc(-c3ccncc3)nc2c1)c1ccco1	2.0	i	-7.4%	i	-0.5%	-12.9
